Shown are actives, neighbours in structure and some others; about 0.5% of the full set was active somewhere.
E coli growth-1: bacterial growth inhibition, counter-screen for AddAB inhibitors; E. coli V3065 growth, OD600 absorbance, 18 h; inhibition, % at 11.9 µM; 0.27% of 330,000 active;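 active = inhibition above the campaign's mean inhibition across all tested compounds plus 3 SD, cut at about 9.9% in these data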;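 note: uninfected addAB+ strain grown without phage in ampicillin broth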
phage Ecoli inh: E. coli growth loss with phage present; 0.26% of 360,000 active; inhibition, % at 11.9 µM; growth absorbance; in the data active = inhibition above about 11%
E coli growth-2: E. coli growth inhibition; OD600 absorbance (concentration not given with the values); AID 1053175; 0.21% of 330,000 active; Escherichia coli growth, OD600, 23 h; stronger effect = lower value;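 active = OD600 absorbance below the run mean of sample wells minus 3.6 SD, in any replicate, cut at about 0.56 in these data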
AddAB inh: less growth of phage-infected E. coli with AddAB; inhibition, % at 11.9 µM; 0.29% of 330,000 active; AID 435030; E. coli expressing H. pylori AddAB, absorbance growth; in the data active = inhibition above about 12%
Tat export inh: inhibitors of E. coli Tat protein transport. E. coli MC4100 TorA-mCherry Tat export, fluorescence. inhibition, % at 10 µM. 0.036% of 340,000 active. AID 488895;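 active = mean replicate inhibition at least 50% and at least half of replicates individually reaching 50%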;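 note: exported cargo escapes ClpAP degradation while cytoplasmic cargo is degraded and loses fluorescence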
AddAB confirm: growth loss of T4-infected E. coli expressing H. pylori AddAB, confirmed; inhibition, % at 11.9 µM; 64% of 880 active; E. coli V3065 expressing H. pylori AddAB, T4 phage, OD; T4 phage with gene 2 nonsense mutations; shares compounds with AddAB inh;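 active = mean inhibition above a set limit taken from the earlier primary screen, cut at about 13% in these data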;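 note: higher means less bacterial growth since AddAB block lets phage replicate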
RecBCD counter: AddAB counter-screen: growth loss of RecBCD+ E. coli infected with mutant T4 phage; 73% of 880 active; inhibition, % at 11.9 µM; E. coli V66 + mutant T4 phage, OD growth; shares compounds with AddAB inh;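 active = mean inhibition above the mean of solvent-only control wells plus 3 SD, cut at about 4% in these data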;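 note: optical density read after an 18 h incubation at 37 °C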
Bact viability: counter-screen: bacterial growth inhibition | AID 488956 | shares compounds with AddAB inh | 35% of 880 active | inhibition, % at 11.9 µM | bacterial viability, absorbance (AddAB counterscreen); in the data active = inhibition above about 25%
RecBCD conf: growth loss of phage-infected V66 E. coli, RecBCD confirmation screen; 45% of 890 active; inhibition, % at 11.9 µM; AID 651982; shares compounds with phage Ecoli inh; E. coli V66 + T4 2- phage, growth OD;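 active = mean inhibition over triplicates exceeding the hit threshold derived in the original primary screen, cut at about 11% in these data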
Ecoli viability: counter-screen for RecBCD inhibitors: inhibitors of bacterial viability. AID 651983. 29% of 890 active. inhibition, % at 11.9 µM. E. coli viability, absorbance (OD) growth. shares compounds with phage Ecoli inh; in the data active = inhibition above about 20%;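 note: E. coli strain V66 grown with compound alone and no phage infection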
AddAB counter: growth loss of phage-infected AddAB E. coli, RecBCD counter-screen; shares compounds with phage Ecoli inh; E. coli expressing H. pylori AddAB + T4 phage, OD growth; gene 2 mutant T4, recBCD-deleted host; inhibition, % at 11.9 µM; 45% of 890 active; AID 651984;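 active = mean inhibition above the solvent-only control wells' mean plus 3 SD, cut at about 22% in these data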;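 note: higher means less bacterial growth from phage killing when AddAB is blocked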
Hits are given with their value; 0 = inactive; - = no result shown.

SMILES	E coli growth-1	phage Ecoli inh	E coli growth-2	AddAB inh	Tat export inh	AddAB confirm	RecBCD counter	Bact viability	RecBCD conf	Ecoli viability	AddAB counter
O=c1c2ccccc2nc(N/N=C/c2c(O)ccc3ccccc23)n1O	23.7	20.9	-	19.1	0	24.2	20.5	0	12.4	0	0
Cc1ccc(C)c(/C=C/C(=O)c2ccccc(=O)c2O)c1	12	0	0	15	0	0	6.5	0	-	-	-
Cc1onc(-c2ccccc2)c1C(=O)NC(=S)NNC(=O)c1ccc(O)cc1O	20	15	0	20	0	13	14	0	0	0	25
CC(C)(C)OC(=O)N1CCC[C@H]1C(=O)NN=Cc1cccc2nccnc12	-	-	0	-	-	-	-	-	-	-	-
COc1ccc(/C=C2\SC(=O)N(CC(=O)NNC(=O)c3ccccc3O)C2=O)cc1	10.1	15.1	0	16.9	0	0	10.0	0	0	0	0
Cn1c(O)c(/C=N/NC(=O)c2cc3ccccc3cc2O)c2ccccc21	25	22	-	23	0	25	25	0	19	23	30
O=C(NNC(=S)NC(=O)c1ccccc1[N+](=O)[O-])c1ccccc1O	17	13	0.44	17	0	0	14	0	0	0	0
Cn1ncc([N+](=O)[O-])c1C(=O)NN=Cc1c[nH]c2ccccc12	-	-	0	-	-	-	-	-	-	-	-
CCC(=O)Nc1sc(Cc2ccc3c(c2)OCO3)c(C)c1C(N)=O	0	0	0	0	0	-	-	-	-	-	-
COC(=O)/C(=C\c1ccc([N+](=O)[O-])o1)NC(=O)c1ccccc1	0	0	0	0	0	-	-	-	-	-	-
O=C(CSc1nc2ccccc2[nH]1)Nc1ccc(N2CCOCC2)cc1	13.8	13.3	0	25.1	0	13.5	16.9	0	0	0	0
CC1COc2c(N3CCN(C)CC3)c(F)cc3c(=O)c(C(=O)O)cn1c23 (stereo not drawn)	98	98	0.061	99	117	100	100	101	101	102	102
COc1ccc(/C=C2\SC(=O)N(CC(=O)NNC(=O)c3ccccc3O)C2=O)cc1OC	17.6	16.0	-	22.7	0	19.6	14.4	0	0	0	0
CC(=O)Nc1cccc(C(=O)/C=C/c2ccc(/C=C/C(=O)c3cccc(NC(C)=O)c3)cc2)c1	0	0	-	0	-	-	-	-	-	-	-
CCOc1ccc(-n2c(C)cc(C=NN(C)C)c2C)cc1	-	-	0	-	-	-	-	-	-	-	-
Oc1ccc2ccccc2c1/C=N/Nc1nnc(-c2ncc[nH]2)c2ccccc12	14.3	16.7	-	18.6	0	21.6	24.2	0	17.4	21.8	27.3
CCOC(=O)[C@@H]1[C@H]2COc3cc(OC)ccc3[C@H]2N2C(=O)N(c3ccc(C(F)(F)F)cc3)C(=O)[C@]12C	0	15	-	14	0	0	8.4	0	0	0	0
Cc1cccc(NC(c2ccc(O)cc2)c2ccc3ccc(C)nc3c2O)n1 (stereo not drawn)	0	0	0	0	0	-	-	-	-	-	-
[N-]=[N+]=NCC(Cc1ccccc1)N1CCC(O)CCC1=O (stereo not drawn)	-	-	0	-	-	-	-	-	-	-	-
COc1ccc(O)c(/C=N/NC(=O)c2ccc(CSc3nc(C)cc(C)n3)cc2)c1	11.3	11.1	-	15.7	0	0	8.0	0	0	0	0
Oc1ccc2ccccc2c1C=NNc1nnc(-c2ncc[nH]2)c2ccccc12	-	-	0	-	-	-	-	-	-	-	-
O=C(Nc1nnc(-c2cccs2)o1)c1cccc(F)c1	0	0	0.35	16	0	0	14	0	-	-	-
Nc1nc(=S)c2[nH]c(=S)[nH]c2[nH]1	-	0	0	-	0	-	-	-	-	-	-
Fc1ccc(NC(=S)NCc2ccccc2Cl)cc1	13	12	0	14	0	36	25	35	17	24	38
CC[C@H]1OC(=O)[C@H](C)[C@@H](O[C@H]2C[C@@](C)(OC)[C@@H](O)[C@H](C)O2)[C@H](C)[C@@H](O[C@@H]2O[C@H](C)C[C@H](N(C)C)[C@H]2O)[C@](C)(OC)C[C@@H](C)C(=O)[C@H](C)[C@@H](O)[C@]1(C)O	17	15	-	22	58	52	25	28	29	30	40
SMILES	E coli growth-1	phage Ecoli inh	E coli growth-2	AddAB inh	Tat export inh	AddAB confirm	RecBCD counter	Bact viability	RecBCD conf	Ecoli viability	AddAB counter
C=CCCC(Cc1ccc(F)cc1)C(=O)OCC(NC(=O)C(CC=C)CC(=O)N(CCO)Cc1ccccc1)c1ccccc1 (stereo not drawn)	-	-	0	-	-	-	-	-	-	-	-
O=C(CN1C(=O)S/C(=C\c2ccc(O)cc2)C1=O)c1ccccc1	0	0	-	0	0	-	-	-	-	-	-
CC(=NNC(=O)c1nn(C)c(C)c1Br)c1cccc(NC(=O)c2ccc(F)cc2)c1	-	-	0	-	-	-	-	-	-	-	-
Cc1cc(C(F)(F)F)n2ncc(C(=O)O)c2n1	0	0	0	17	0	0	0	0	-	-	-
O=C(Nc1cc(Cl)ccc1-n1cncn1)c1ccc([N+](=O)[O-])o1	32.3	16.1	0	99.0	0	92.2	11.7	56.6	0	0	98.4
COc1cc(NC(=O)CSc2ccc(-c3ccccn3)nn2)cc(OC)c1	13.6	12.7	0	13.5	0	0	11.3	0	0	0	0
CC(=O)Nc1ccc(C(=O)OCC(=O)Nc2c(F)cccc2F)cc1	74	0	0	90	0	0	0	0	-	-	-
c1ccc(-c2nnc(-c3ccccn3)nc2NC2CCCCC2)cc1	18.0	14.4	0.411	15.7	0	20.5	14.9	0	0	0	0
CCc1cc(OCCN(C)C)ccc1Cl	0	0	0	0	0	-	-	-	-	-	-
COc1ccccc1C1C(=C(O)c2ccccc2)C(=O)C(=O)N1CC(C)O (stereo not drawn)	-	-	0	-	-	-	-	-	-	-	-
O=C1NC(Cc2ccccc2)C(=O)N1Cc1ccccc1 (stereo not drawn)	-	0	0	-	0	-	-	-	-	-	-
CCOC(=O)C1C2COc3ccc(Cl)cc3C2N2C(=O)CN(Cc3ccc(OC)cc3)C(=O)[C@@]12C (stereo partly drawn)	-	-	0	-	-	-	-	-	-	-	-
Cc1[nH]c(N=Nc2ccccc2)nc1N=Nc1ccccc1	16	12	-	14	0	0	8.2	0	0	0	0
O=C(NN=C/C=C/c1ccccc1)C1CC1(c1ccccc1)c1ccccc1 (stereo not drawn)	-	-	0	-	-	-	-	-	-	-	-
O=C(CN1C(=O)S/C(=C\c2ccccc2)C1=O)NNC(=O)c1ccccc1O	17.1	14.5	0	19.4	0	15.9	14.0	0	0	0	0
